Hits are enriched below; roughly 3% of the tested compounds scored in any of these assays.
SENP8 block-1 = SENP8 protease inhibition. Q96LD8. purified SENP8, Z-RLRGG-aminoluciferin cleavage, luminescence. inhibition, % at 10 µM. 330,000 tested, 1.2% active; in the data active means inhibition above about 50%
Target sequence (Q96LD8 whole entry, looked up): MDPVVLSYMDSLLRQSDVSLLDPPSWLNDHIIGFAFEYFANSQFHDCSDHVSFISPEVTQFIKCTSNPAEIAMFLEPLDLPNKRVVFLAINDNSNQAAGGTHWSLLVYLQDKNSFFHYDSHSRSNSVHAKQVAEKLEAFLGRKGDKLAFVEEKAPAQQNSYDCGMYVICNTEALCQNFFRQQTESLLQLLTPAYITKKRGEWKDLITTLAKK
SENP8 block-2 = inhibitors of human SENP8 protease; inhibition, % at 20 µM; 360,000 tested, 0.64% active; recombinant SENP8, Nedd8 substrate fluorescence; in the data active means inhibition mostly above about 40%, no sharp cut-off; inactive means mostly below about 27%
PPC-1+TRAIL kill = PPC-1 cancer cell killing with TRAIL present; 220,000 tested, 0.41% active; PPC-1 cells + TRAIL, ATPLite viability luminescence; cell killing (% activity), % at 4 µM or 5 µM;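 active means cell killing above 50% in the first pass at 4 µM, then a duplicate retest at 5 µM averaging 50% or more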
SENP7 block = SENP7 protease inhibition | Q9BQF6 | recombinant SENP7, Z-RLRGG-aminoluciferin luminescence, 40 min | inhibition, % at 5 µM | 330,000 tested, 1.5% active | AID 434973;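 active means inhibition above about 50% at the single test dose, limit read from the data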
Target sequence (Q9BQF6 706-1050 limits assumed): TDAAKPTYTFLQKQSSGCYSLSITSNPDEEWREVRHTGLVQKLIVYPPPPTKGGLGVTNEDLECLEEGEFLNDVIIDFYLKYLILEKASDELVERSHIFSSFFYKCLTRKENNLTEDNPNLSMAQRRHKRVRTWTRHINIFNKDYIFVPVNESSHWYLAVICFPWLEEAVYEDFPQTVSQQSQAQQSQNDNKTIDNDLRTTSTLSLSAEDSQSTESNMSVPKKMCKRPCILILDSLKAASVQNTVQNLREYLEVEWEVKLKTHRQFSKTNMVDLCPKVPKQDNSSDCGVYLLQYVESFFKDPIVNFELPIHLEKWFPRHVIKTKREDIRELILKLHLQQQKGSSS
C8 TRAIL sens = caspase-8 TRAIL sensitization | NB7+C8 cells + TRAIL, ATPlite viability luminescence | inhibition (viability loss, TRAIL sensitization), % at 10 µM | 360,000 tested, 1% active;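 active means compounds causing at least 50% loss of cell viability in the single-dose screen, relative to plate controls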
SENP6 inh = inhibitors of human SENP6 protease; Q9GZR1; Recombinant SENP6 catalytic domain, aminoluciferin luminescence; inhibition, % at 10 µM; 330,000 tested, 1.8% active; AID 2599;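 active means inhibition above about 50% at the single tested dose, limit read from the data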
PPC-1 tox = PPC-1 cell cytotoxicity. PPC-1 viability, ATPlite luminescence, overnight. AID 1447. cytotoxicity, % at 5 µM. shares compounds with PPC-1+TRAIL kill. 1,200 tested, 50% active;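 active means reconfirmed compounds whose average cytotoxicity reaches 50% or more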
Of the large screens only hits and unclear results are named; the others gave an inactive call (follow-up assays come after a bar, where shown).

O=C(O)CCC(=O)Nc1ccc(F)cc1	none | PPC-1 tox inactive
Cc1cc(C(=O)CN2C(=O)NC(C)(c3ccccc3)C2=O)c(C)n1CC1CCCO1 (centres undefined)	none
C=CCNc1nnc(Cc2ccc(C(C)C)cc2)c(=O)[nH]1	none (no result: PPC-1+TRAIL kill)
CCOC(=O)C1=CN(Cc2ccco2)S(=O)(=O)NC1c1ccc(C(F)(F)F)cc1 (centres undefined)	none (no result: SENP8 block-1, PPC-1+TRAIL kill, SENP6 inh)
CCCN1C(=O)/C(=C2\SC(N3CCCCC3)=NC2=O)c2ccccc21	none | PPC-1 tox inactive
CCOc1ccc(/C=C2/SC(=S)N(CCC(=O)Nc3ccc(C(=O)O)cc3)C2=O)cc1	none (no result: PPC-1+TRAIL kill)
O=C(Nc1nc2c(s1)CCCC2)c1ccc2ncsc2c1	none
Cc1nc2cc(NC(=O)Nc3nccs3)ccc2n1C	PPC-1+TRAIL kill 54, C8 TRAIL sens 66 | PPC-1 tox 51
Cc1cc(C(=O)Cn2nc(C(=O)O)c3ccccc3c2=O)c(C)n1C1CC1	none
COC(=O)c1ccccc1NC(=O)Cn1c(=O)oc2ccc(Cl)cc21	none | PPC-1 tox inactive
COc1ccc(F)cc1S(=O)(=O)NCC(=O)NCc1cc(=O)n(C)c(=O)n1C	none (no result: PPC-1+TRAIL kill)
Cc1ccnc(NC(=O)c2cc3c(=O)oc4ccc(C)cc4c3s2)c1	none
CCCOc1ccc(C2(C(=O)O)CCCC2)cc1	none | PPC-1 tox inactive
CCOC(=O)[C@]12CCC=C1N(Cc1ccc3c(c1)OCO3)C(=O)[C@H](CC(=O)NCCCN1CCCC1=O)C2	none (no result: SENP8 block-1, PPC-1+TRAIL kill, SENP7 block, SENP6 inh)
Cc1ccc(C(=O)Nc2cc(Cl)ccc2OC(=O)c2ccc(C)cc2)cc1	none (no result: SENP8 block-2, C8 TRAIL sens)
CN1CCN(C(=O)c2ccc(COc3ccc(C(C)(C)C)cc3)o2)CC1	none | PPC-1 tox inactive
O=c1oc(-c2ccccc2)cc2ccccc12	none (no result: SENP8 block-1, PPC-1+TRAIL kill, SENP7 block, SENP6 inh)
Cc1ccc(-n2c(C)nc3ccsc3c2=O)cc1	none (no result: PPC-1+TRAIL kill)
C=CCNC(=O)CC(=O)N/N=C/c1cccs1	none
O=C(N/N=C/c1c(Cl)[nH]c2ccccc12)c1ccc2c(c1)OCCO2	PPC-1+TRAIL kill 65.0, C8 TRAIL sens 65.9 | PPC-1 tox 63.9
O=C(Nc1ccc(F)c(Cl)c1)c1cc(C2CCCCN2C(=O)c2ccc3c(c2)CCO3)on1 (centres undefined)	none (no result: SENP8 block-1, PPC-1+TRAIL kill, SENP7 block, SENP6 inh)
Cn1cc(C(=O)N/N=C/c2c(O)ccc3ccccc23)ccc1=O	none | PPC-1 tox inactive
CCCNS(=O)(=O)c1cc(CN2C(=O)c3cccnc3C2=O)ccc1OC	none (no result: PPC-1+TRAIL kill)
CN(Cc1ccc(Cl)cc1Cl)C(=O)c1cc(=O)c2ccccc2o1	none (no result: PPC-1+TRAIL kill)
CC(C)(C)c1ccc(C(O)c2ncc(-c3ccccc3F)[nH]2)cc1 (centres undefined)	none (no result: SENP8 block-1, PPC-1+TRAIL kill, SENP7 block, SENP6 inh)
COc1ccc(NS(=O)(=O)c2ccc(C)c(C(=O)NCCCn3ccnc3)c2)cc1	none (no result: SENP8 block-1, PPC-1+TRAIL kill, SENP7 block, SENP6 inh)
CC(=O)C1CCC2C3CCC4=CC(=O)CC[C@]4(C)[C@@]3(F)C(O)C[C@]12C (some centres undefined)	none
COc1cc(/C=N/Nc2nn3cnnc3c3ccccc23)ccc1O	PPC-1+TRAIL kill 78.7, C8 TRAIL sens 77.6 | PPC-1 tox 76.6
CCOC(=O)c1sc(NC(=O)c2cc3ccccc3o2)nc1C	none
O=C(N/N=C/c1cc(Br)cs1)c1ccc2c(c1)OCCO2	PPC-1+TRAIL kill 57.5, C8 TRAIL sens 69.4 | PPC-1 tox 60.2
C/C(CC(=O)Nc1ccc(F)cc1F)=N\NC(=O)C(=O)N1CCCCC1	none (no result: SENP8 block-2, PPC-1+TRAIL kill, C8 TRAIL sens)
COc1cc(/C=C(/C(=O)c2cccs2)c2nc3ccccc3[nH]2)ccc1O	none | PPC-1 tox inactive
O=C(Nc1nc2cc3c(cc2s1)OCCO3)c1ccc(N2C(=O)CCC2=O)cc1	none
COC(=O)c1nc2n(n1)C(c1ccc(OC)c(OC)c1OC)C1=C(CCCC1=O)N2 (centres undefined)	none | PPC-1 tox inactive
COc1cccc(CSc2nc3ccncc3[nH]2)c1	PPC-1+TRAIL kill 83, C8 TRAIL sens 86 | PPC-1 tox 81
Fc1ccccc1-c1ccc(/C=N/Nc2nc3ccccc3[nH]2)o1	PPC-1+TRAIL kill 79.8, C8 TRAIL sens 78.8 | PPC-1 tox 77.7
O=C(NCCSc1ccccc1)c1ccccc1	none
Cc1cc(Oc2ccccc2)nc(-c2ccccc2)n1	none
CCc1ccc(-c2cc(N)n(-c3ccccc3)n2)cc1	none (no result: SENP8 block-1, SENP7 block, SENP6 inh) | PPC-1 tox inactive
CCOC(=O)N1CCN(S(=O)(=O)c2ccc(OCC(=O)OC)cc2)CC1	none | PPC-1 tox inactive
Cc1ccc2nc(Cl)c(/C=N/Nc3ccc(C(=O)O)cc3)cc2c1	PPC-1+TRAIL kill 87.5, C8 TRAIL sens 78.5 | PPC-1 tox 87.4
O=C(Nc1ccc(C(=O)c2ccccc2)cc1)c1ccccc1	none (no result: PPC-1+TRAIL kill)
NC(=O)COC(=O)CNC(=O)c1sc2ccccc2c1Cl	none
CCCn1c(NC(=O)c2ccccc2)nc2ccccc21	none | PPC-1 tox inactive
CCCS(=O)(=O)NC(=O)C1(C)CCCN(C(=O)c2cccc(C(F)(F)F)c2)C1 (centres undefined)	none (no result: SENP8 block-1, PPC-1+TRAIL kill, SENP7 block, SENP6 inh)
Cc1cccc(/C(N)=N/OC(=O)CCc2ccccc2)c1	none
Cc1cccnc1C1=NOC(Cc2ccccc2)C(=O)N1Cc1ccc2c(c1)OCO2 (centres undefined)	none (no result: SENP8 block-1, PPC-1+TRAIL kill, SENP7 block, SENP6 inh)
CC(NCc1ccc([N+](=O)[O-])cc1)C1COc2ccccc2O1 (centres undefined)	none (no result: PPC-1+TRAIL kill)
CC(=O)OC1C(=O)N(Cc2ccccc2)C1c1ccc(C)cc1 (centres undefined)	none (no result: SENP8 block-1, PPC-1+TRAIL kill, SENP7 block, SENP6 inh)
c1nc(SSc2ncnc3nc[nH]c23)c2[nH]cnc2n1	C8 TRAIL sens 73.3 (no result: SENP8 block-1, PPC-1+TRAIL kill, SENP7 block, SENP6 inh)
CCOc1ccccc1OCCC(=O)Nc1ccc2c(c1)OCO2	none (no result: PPC-1+TRAIL kill)
CC1(C(=O)Nc2ccccc2F)CCN1C(=O)Cc1cc(F)ccc1F (centres undefined)	none (no result: SENP8 block-1, PPC-1+TRAIL kill, SENP7 block, SENP6 inh)
CNC(=S)N/N=C(\C)c1ccc(N2CCOCC2)cc1	none (no result: SENP8 block-1, SENP7 block, SENP6 inh) | PPC-1 tox inactive
CCNC(=O)C1(C)CCCN(Cc2cccc(Oc3ccccc3)c2)C1 (centres undefined)	none (no result: SENP8 block-1, PPC-1+TRAIL kill, SENP7 block, SENP6 inh)
Cc1ccc(C(=O)Nc2cnc3ccccc3c2)cc1	SENP8 block-1 93.6, PPC-1+TRAIL kill 69.8, SENP7 block 98.3, C8 TRAIL sens 78.2, SENP6 inh 97.0 | PPC-1 tox 67.4
O=C(NC1CC1)c1ccc(C2SCC(=O)N2Cc2ccccc2)cc1 (centres undefined)	none
O=C(O)c1cccnc1Cl	none
CC(NC(=O)c1ccccc1Cl)C1COc2ccccc2O1 (centres undefined)	none | PPC-1 tox inactive
COc1nc(Nc2nc3ccccc3c(=O)[nH]2)nc2ccc(C)cc12	PPC-1+TRAIL kill 51 | PPC-1 tox 51
CCCC(C)C(=O)Nc1ccc(Cl)cc1Cl (centres undefined)	none
Cc1ccn(CC(=O)N2CCCC(N3CCN(c4cccc(C(F)(F)F)c4)CC3)C2)n1 (centres undefined)	none (no result: SENP8 block-1, PPC-1+TRAIL kill, SENP7 block, SENP6 inh)
COc1ccc(S(=O)(=O)N(C)CC(=O)N2CCC(C(N)=O)CC2)cc1	none | PPC-1 tox inactive
O=C(COC(=O)c1ccc([N+](=O)[O-])o1)NCc1ccccc1	none (no result: PPC-1+TRAIL kill)
O=C1NC[C@@H](CCCCN2C[C@H](Cc3ccccc3)N(CC3CCCCC3)C(=O)C2=O)N(CCc2ccccc2)C1=O	none (no result: SENP8 block-1, PPC-1+TRAIL kill, SENP7 block, SENP6 inh)
Fc1ccc2[nH]c3c(c2c1)CN(C(=S)NCc1ccccc1)CC3	none
COc1ccc2c(c1)C(=O)N(c1ccc(C)cc1C)C(=O)C2	none
CC1(C)CC(=O)C2=C(C1)OC(N)=C(C#N)C2c1ccccc1OC(=O)N1CCOCC1 (centres undefined)	none | PPC-1 tox inactive

Assay outcomes from PubChem BioAssay.
